This note sets out measurements from PubChem BioAssay (EPA / NIEHS).

Calls of active or inactive are those of the source. Rule for the calls: active = hit-call score of the fitted dose curve at least 0.9, where 1 is the maximum; inactive = score below 0.9.

Common to all, as to conditions: mRNA level, 48 h; actives raise or lower the signal
Read-out in test [1]: Heat shock 70 kDa protein 1 (HSPA1A), gene 3303
Description: LTEA_HepaRG_HSPA1A: Life Technologies and Expression Analysis (LTEA) Assay for Heat shock 70 kDa protein 1 (HSPA1A) using HepaRG (AID 2283502). The method, boiled down: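 HSPA1A expression measured by qRT-PCR with ACTB/GAPDH/POLR2A normalization; curves fitted in both directions relative to DMSO vehicle. Exposure: 48 h in HepaRG cells, duplicate 8-point half-log series from 100 uM, 0.5% DMSO, serum-free induction medium.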

Read-out in test [2]: Hypoxia-inducible factor 1-alpha (Homo sapiens) (UniProt Q16665)
Description: LTEA_HepaRG_HIF1A: Life Technologies and Expression Analysis (LTEA) Assay for Hypoxia-inducible factor 1 (HIF1A) Trancription factor using HepaRG (AID 2283503). The method, boiled down: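 HIF1A transcript level read by qRT-PCR (ACTB, GAPDH, POLR2A normalization) after 48 h chemical exposure of HepaRG cultures. Eight half-log concentrations, top 100 uM, 0.5% DMSO vehicle, duplicates; bidirectional curve fit against DMSO baseline.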

Read-out in test [3]: 3-Hydroxy-3-Methylglutaryl-CoA Synthase 2 (HMGCS2), HMGCS2 (gene 3158)
Description: LTEA_HepaRG_HMGCS2: Life Technologies and Expression Analysis (LTEA) Assay for 3-Hydroxy-3-Methylglutaryl-CoA Synthase 2 (HMGCS2) using HepaRG (AID 2283504). The method, boiled down: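 Expression of HMGCS2 in human HepaRG liver cells is measured by qRT-PCR 48 h after dosing (highest 100 uM, half-log series, 0.5% DMSO). Values come from bidirectional concentration-response fitting with DMSO as baseline.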

Read-out in a further test: HGF (gene 3082)
The test is described as follows: LTEA_HepaRG_HGF: Life Technologies and Expression Analysis (LTEA) Assay for Hepatocyte Growth Facto (HGF) using HepaRG (AID 2283505). The method, boiled down:
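Gain or loss of HGF mRNA in human HepaRG liver cells after 48 h chemical exposure; eight concentrations up to 100 uM with 0.5% DMSO vehicle, quantified by TaqMan qRT-PCR.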

Read-out in test [4]: Insulin Like Growth Factor 1 (IGF1), IGF1 (gene 3479)
Description: LTEA_HepaRG_IGF1: Life Technologies and Expression Analysis (LTEA) Assay for Insulin Like Growth Factor 1 (IGF1) using HepaRG (AID 2283506). The method, boiled down:
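Expression measured by TaqMan qRT-PCR on a Fluidigm array, with three housekeeping genes for normalisation, after 48 h treatment of HepaRG cells. Top concentration 100 uM with half-log steps, 0.5% DMSO vehicle, bidirectional fit.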

Read-out in test [5]: Interleukin 6 (IL6), IL6 (gene 3569)
The test is described as follows: LTEA_HepaRG_IL6: Life Technologies and Expression Analysis (LTEA) Assay for Interleukin 6 (IL6) using HepaRG (AID 2283509). The method, boiled down:
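Changes in IL6 mRNA, up or down relative to 0.5% DMSO controls, were derived from concentration-response curves in human HepaRG cells treated for 48 h at up to 100 uM, with ACTB, GAPDH and POLR2A as normalizers.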

Read-out in test [6]: Interleukin 6 Receptor (IL6R), IL6R (gene 3570)
The test is described as follows: LTEA_HepaRG_IL6R: Life Technologies and Expression Analysis (LTEA) Assay for Interleukin 6 Receptor (IL6R) using HepaRG (AID 2283510). The method, boiled down: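 IL6R transcript level by qRT-PCR after 48 h chemical exposure (8-point, half-log, max 100 uM, 0.5% DMSO vehicle) of HepaRG cells in serum-free induction medium. Normalized to three housekeeping genes; curves fitted in both directions relative to DMSO.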

Read-out in test [7]: Potassium channel subfamily K member 1 (KCNK1), KCNK1 (gene 3775)
Description: LTEA_HepaRG_KCNK1: Life Technologies and Expression Analysis (LTEA) Assay for Potassium channel subfamily K member 1 (KCNK1) using HepaRG (AID 2283511). The method, boiled down: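 Human HepaRG cultures receive test chemicals for 48 h in 0.5% DMSO, top concentration 100 uM with half-log dilutions. Induction or suppression of KCNK1 mRNA relative to DMSO is derived by bidirectional fitting of qRT-PCR data.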

Read-out in test [8]: Keratin 19 (KRT19), KRT19 (gene 3880)
The test is described as follows: LTEA_HepaRG_KRT19: Life Technologies and Expression Analysis (LTEA) Assay for Keratin 19 (KRT19) using HepaRG (AID 2283512). The method, boiled down:
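Gene-expression endpoint in the human liver line HepaRG after 48 h exposure to up to 100 uM test chemical with 0.5% DMSO vehicle; KRT19 mRNA by qRT-PCR, analyzed bidirectionally versus DMSO.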

Read-out in test [9]: JUN Transcription Factor, JUN (gene 3725)
The test is described as follows: LTEA_HepaRG_JUN: Life Technologies and Expression Analysis (LTEA) Assay for JUN Transcription Factor using HepaRG (AID 2283513). The method, boiled down: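 mRNA measured by TaqMan qRT-PCR after 48 h chemical exposure of HepaRG cultures; normalization to three housekeeping genes. Duplicate eight-point half-log curves from 100 uM in 0.5% DMSO; gain or loss fitted against DMSO baseline.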

Read-out in test [10]: Lipase C (LIPC), LIPC (gene 3990)
Description: LTEA_HepaRG_LIPC: Life Technologies and Expression Analysis (LTEA) Assay for Lipase C (LIPC) using HepaRG (AID 2283514). The method, boiled down: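 In this multiplexed gene-expression screen, human HepaRG cultures received test chemicals for 48 h across eight concentrations with 100 uM highest, in duplicate. Values reflect LIPC mRNA induction or suppression versus DMSO vehicle, from normalized qRT-PCR.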

Read-out in test [11]: Lipoprotein lipase (LPL), LPL (gene 4023)
Description: LTEA_HepaRG_LPL: Life Technologies and Expression Analysis (LTEA) Assay for Lipoprotein lipase (LPL) using HepaRG (AID 2283515). The method, boiled down:
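Concentration-response testing used half-log steps from 100 uM in 0.5% DMSO on human HepaRG cells, 48 h, duplicate wells. Phenobarbital 1 mM served as induction control; LPL mRNA was normalized to ACTB, GAPDH, POLR2A.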

Read-out in test [12]: MicroRNA 122 (MIR122), gene 406906
Description: LTEA_HepaRG_MIR122: Life Technologies and Expression Analysis (LTEA) Assay for MicroRNA 122 (MIR122) using HepaRG (AID 2283516). Note: the transcript read is the microRNA miR-122. The method, boiled down: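 Expression measured by microfluidic qRT-PCR with three housekeeping genes for normalisation, after 48 h treatment of HepaRG cultures. Eight concentrations (top 100 uM, half-log steps, 0.5% DMSO vehicle) in duplicate; gain or loss fitted relative to vehicle.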

Read-out in test [13]: matrix metalloproteinase-10 (MMP10), MMP10 (gene 4319)
The test is described as follows: LTEA_HepaRG_MMP10: Life Technologies and Expression Analysis (LTEA) Assay for matrix metalloproteinase-10 (MMP10) using HepaRG (AID 2283517). The method, boiled down:
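In differentiated HepaRG cultures kept in 0.5% DMSO, test chemicals act for 48 h over an eight-point range with a top dose of 100 uM. Expression is then quantified by TaqMan RT-PCR against ACTB, GAPDH and POLR2A.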

Read-out in the next test: MYC, MYC (gene 4609)
Description: LTEA_HepaRG_MYC: Life Technologies and Expression Analysis (LTEA) Assay for MYC using HepaRG (AID 2283518). The method, boiled down: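 Cells are thawed, plated and cultured 48 h, then treated for 48 h with test chemicals (eight half-log concentrations from 100 uM, 0.5% DMSO vehicle). RNA is isolated and MYC expression quantified by qRT-PCR against three housekeeping genes.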

Read-out in test [14]: matrix metalloproteinase-3 (MMP3), MMP3 (gene 4314)
The test is described as follows: LTEA_HepaRG_MMP3: Life Technologies and Expression Analysis (LTEA) Assay for matrix metalloproteinase-3 (MMP3) using HepaRG (AID 2283519). The method, boiled down: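 Human liver HepaRG cultures received chemicals (top concentration 100 uM, 0.5% DMSO) for 48 h in duplicate. MMP3 mRNA induction or loss was then assessed via TaqMan qRT-PCR with housekeeping-gene normalisation.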

Read-out in test [15]: Paternally Expressed 10 (PEG10), PEG10 (gene 23089)
The test is described as follows: LTEA_HepaRG_PEG10: Life Technologies and Expression Analysis (LTEA) Assay for Paternally Expressed 10 (PEG10) using HepaRG (AID 2283520).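 For AC50: differentiated HepaRG human liver cells in serum-free induction medium with 0.5% DMSO; PEG10 transcript by qRT-PCR normalised to ACTB GAPDH and POLR2A.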 The method, boiled down: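 PEG10 transcript measured by Fluidigm qRT-PCR, normalized to three housekeeping genes, in HepaRG cells treated 48 h (highest 100 uM, half-log steps, 0.5% DMSO vehicle). Cells plated 48 h before switching to serum-free induction medium.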

Read-out in test [16]: Protein phosphatase 2A (PPP2R4), PTPA (gene 5524)
Description: LTEA_HepaRG_PPP2R4: Life Technologies and Expression Analysis (LTEA) Assay for Protein phosphatase 2A (PPP2R4) using HepaRG (AID 2283522). The method, boiled down:
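Expression was quantified by Fluidigm qRT-PCR normalised to three housekeeping genes after 48 h treatment. Human HepaRG cells received an 8-point series from 100 µM downward by half-logs, in duplicate with 0.5% DMSO vehicle and 1 mM phenobarbital as induction control.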

Read-out in test [17]: Phosphatase and tensin (PTEN), PTEN (gene 5728)
The test is described as follows: LTEA_HepaRG_PTEN: Life Technologies and Expression Analysis (LTEA) Assay for Phosphatase and tensin (PTEN) using HepaRG (AID 2283523). The method, boiled down:
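Expression of PTEN is quantified in the human liver line HepaRG following two days of dosing (top concentration 100 uM, half-log dilutions, 0.5% DMSO). Values derive from bidirectional curve fitting relative to DMSO controls.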

Read-out in test [18]: Insulin-like growth factor-binding protein 1 (IGFBP1), IGFBP1 (gene 3484)
The test is described as follows: LTEA_HepaRG_IGFBP1: Life Technologies and Expression Analysis (LTEA) Assay for Insulin-like growth factor-binding protein 1 (IGFBP1) using HepaRG (AID 2283508). The method, boiled down: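 mRNA induction or loss was quantified by qRT-PCR after 48 h chemical exposure of human HepaRG cells, with 0.5% DMSO as vehicle and baseline. Concentration-response over eight points up to 100 uM.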

Chain of Hypoxia-inducible factor 1-alpha (Homo sapiens) (Q16665 whole entry, looked up): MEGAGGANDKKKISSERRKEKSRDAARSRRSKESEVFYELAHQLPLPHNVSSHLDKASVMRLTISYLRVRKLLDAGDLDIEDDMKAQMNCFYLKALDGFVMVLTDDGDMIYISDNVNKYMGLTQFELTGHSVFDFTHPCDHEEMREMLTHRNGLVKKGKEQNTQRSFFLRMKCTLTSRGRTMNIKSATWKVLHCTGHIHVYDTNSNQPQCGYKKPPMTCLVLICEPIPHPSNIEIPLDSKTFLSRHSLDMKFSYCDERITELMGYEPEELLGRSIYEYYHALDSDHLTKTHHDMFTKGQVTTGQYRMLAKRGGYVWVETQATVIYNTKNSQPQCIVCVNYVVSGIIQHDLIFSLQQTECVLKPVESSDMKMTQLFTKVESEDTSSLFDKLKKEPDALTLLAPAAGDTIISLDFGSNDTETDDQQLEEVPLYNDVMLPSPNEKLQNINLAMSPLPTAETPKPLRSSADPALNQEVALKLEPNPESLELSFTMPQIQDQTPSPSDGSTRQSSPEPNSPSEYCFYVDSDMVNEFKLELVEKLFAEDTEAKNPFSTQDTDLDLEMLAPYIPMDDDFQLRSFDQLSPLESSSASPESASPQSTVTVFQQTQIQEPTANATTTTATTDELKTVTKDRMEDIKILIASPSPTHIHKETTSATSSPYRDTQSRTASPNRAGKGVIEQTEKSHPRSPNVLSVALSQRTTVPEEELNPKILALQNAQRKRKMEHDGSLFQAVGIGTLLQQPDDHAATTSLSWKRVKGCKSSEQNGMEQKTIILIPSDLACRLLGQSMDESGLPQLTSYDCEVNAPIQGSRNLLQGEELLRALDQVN

Usually AC50 stands for the concentration at which the activity in the assay is half-maximal. Take `CC(C)(C)CC(C)(C)c1ccc(O)cc1`: the compound was classed as inactive (in test [1]; in test [2]; in test [3]; with HGF (gene 3082); in test [4]; in test [5]). The compound was called inactive in test [6], in [7], in [9], in test [10], in test [11] and in test [12]. In addition, the outcome in [13] was “inactive”; with MYC, MYC (gene 4609) it was “inactive”; in test [14], “inactive”; in test [15], “inactive”; in test [16], “inactive”; in test [17], “inactive”. Also, the AC50 in test [8] is 25.9 µM (active).
With `CC(C)(OO)c1ccccc1`, the call (in test [1]; in test [2]; in test [3]; in the test with HGF (gene 3082); in test [4]; in test [18]) was inactive. The outcome in [5], in test [6], in [7], in [8], in test [9] and in test [10] was inactive. For the same compound, the outcome in [11] is “inactive”; in test [12], “inactive”; in [13], “inactive”; with MYC, MYC (gene 4609), “inactive”; in test [14], “inactive”; in test [15] it was “inactive”. The result in [16] and in test [17] was inactive.
Consider `CC12CC1(C)C(=O)N(c1cc(Cl)cc(Cl)c1)C2=O` (centres undefined), for which the result (in test [1]; in test [2]; with HGF (gene 3082); in test [18]; in test [5]; in test [6]) was inactive. Besides, the outcome in test [7], in test [8], in test [9], in [10], in test [11] and in test [12] was inactive. Also, the outcome in [13] was “inactive”; with MYC, MYC (gene 4609) it was “inactive”; in test [14], “inactive”; in test [16], “inactive”; in [17], “inactive”. The AC50 is 21.6 µM (active) in test [3], 18.6 µM (active) in [4] and 10.3 µM (active) in test [15].
For the compound `NC(=O)O`, the compound was classed as inactive (in test [1]; in test [2]; in test [3]; with HGF (gene 3082); in test [4]; in test [18]). The compound was classed as inactive in [5], in [6], in test [7], in test [8], in test [9] and in test [10]. Further, the outcome in [11] was “inactive”; in [12], “inactive”; in test [13], “inactive”; with MYC, MYC (gene 4609), “inactive”; in [14], “inactive”; in [15], “inactive”. The compound was classed as inactive in [16] and in [17].
